ELG1 repair inh – qHTS screen for small molecules that inhibit ELG1-dependent DNA repair in human embryonic kidney (HEK293T) cells expressing luciferase-tagged ELG1; HEK293T ELG1-luciferase reporter, luminescence, 16 h; DNA damage induced by 5-fluorouridine; Potency, µM (series often up to 46.1 µM), for the others: top-dose activity change, negative = inhibition, most hits filed as inhibitors; 330,000 tested, 2.3% active; AID 504467, 2011; further: on the % scale 0 is the no-effect control and ±100 the full control effect; nearly all actives have a fitted effect of over 55% in size
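HEK293T cells expressing luciferase-tagged ELG1 (2,000/well) received 5-Fluorouridine plus compound or DMSO for 16 hr at 37 °C. Luciferase was read by ONE-Glo luminescence after 30 min at room temperature.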
NPC1 prom act – qHTS Assay for NPC1 Promoter Activators | AID 485313, 2010 | 320,000 tested, 2.4% active | Huh7 NPC1 promoter luciferase reporter, 24 h | Potency, µM (doses to about 9.22 µM), without a hit: at the top dose activation, hits mostly activators; further: % of control where 0% means no effect; nearly all actives have a fitted effect of over 60% in size
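Quantitative HTS used a cell-based reporter: Huh7 cells stably bearing the NPC1 promoter upstream of luciferase were treated with compounds for 24 h, and promoter activation was read as luminescence.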
SMN2 splice up – qHTS Assay for Enhancers of SMN2 Splice Variant Expression | AID 1458, 2008 | HEK293 SMN2-luciferase splicing reporter, luminescence, 30-36 h | 210,000 tested, 2.8% active | Potency, µM (series often up to 46.1 µM), inactives show at the top dose activity change, positive = activation, hits mostly activators; further: % of control where 0% means no effect; nearly all actives have a fitted effect of over 55% in size
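qHTS luciferase splicing reporter: luminescence rises when SMN2 exon 7 is included in transfected HEK293 cells. Compound exposure lasted 30-36 h at 37C, with 4.5 mM final sodium butyrate as control, followed by a ONE-Glo read.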
ELG1 genotox – qHTS screen for small molecules that induce genotoxicity in human embryonic kidney (HEK293T) cells expressing luciferase-tagged ELG1 | AID 504466, 2011 | 330,000 tested, 1.3% active | HEK293T ELG1-luciferase reporter, luminescence, 16 h | Potency, µM (top dose mostly 46 µM), without a hit: top-dose activity change, positive = activation, most hits filed as activators; further: % of control where 0% means no effect; nearly all actives have a fitted effect of over 60% in size
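After overnight (16 hr) compound treatment at 37 °C, ELG1-luciferase HEK293T cells were lysed with ONE-Glo; luminescence quantified 30 min later at room temperature.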
FLuc counter – qHTS profiling assay for firefly luciferase inhibitor/activator using purifed enzyme and Km concentrations of substrates (counterscreen for miR-21 project). AID 588342, 2011. Potency, µM (titrated, usually from 57.5 µM), for the others: top-dose activity change, negative = inhibition, most hits filed as inhibitors. 360,000 tested, 6.9% active. purified FLuc, Km substrates, luminescence inhibition;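 further: plate controls were vehicle for no effect and reference inhibitor for full effect; nearly all actives have a fitted effect of over 55% in size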
Target sequence (P08659 whole entry, looked up): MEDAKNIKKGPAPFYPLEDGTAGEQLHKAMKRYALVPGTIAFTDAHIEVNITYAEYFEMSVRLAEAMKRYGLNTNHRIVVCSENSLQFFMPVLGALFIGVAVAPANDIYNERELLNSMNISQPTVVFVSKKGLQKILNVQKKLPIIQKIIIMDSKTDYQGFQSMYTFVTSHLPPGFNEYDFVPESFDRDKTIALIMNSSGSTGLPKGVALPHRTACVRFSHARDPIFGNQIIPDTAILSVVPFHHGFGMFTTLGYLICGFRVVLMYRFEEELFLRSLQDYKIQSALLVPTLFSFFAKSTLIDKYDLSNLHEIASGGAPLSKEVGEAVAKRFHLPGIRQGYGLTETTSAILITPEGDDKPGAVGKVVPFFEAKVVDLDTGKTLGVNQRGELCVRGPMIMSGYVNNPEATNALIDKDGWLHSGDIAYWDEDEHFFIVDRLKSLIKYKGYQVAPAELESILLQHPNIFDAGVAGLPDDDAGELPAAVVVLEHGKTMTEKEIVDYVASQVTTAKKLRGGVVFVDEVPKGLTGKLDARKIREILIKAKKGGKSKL
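Purified P. pyralis luciferase (10nM final) with 10uM D-luciferin and 10uM ATP (Km levels) in 50mM Tris acetate pH 7.5, 10mM Mg acetate, 0.01% Tween-20, 0.05% BSA; qHTS 6-point titration, ~60 µM downward; luminescence read.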
Rab9 prom act – qHTS Assay for Rab9 Promoter Activators; Huh7 Rab9 promoter-luciferase reporter, luminescence, 24 h; Potency, µM (highest dose often 9.22 µM), for inactives: at the top dose activation, negative = inhibition, usual class: activators; 320,000 tested, 2.8% active; further: % of control where 0% means no effect; nearly all actives have a fitted effect of over 60% in size
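Cells were plated at 1500 per well in reduced-serum medium with 10% FBS and left 2 h. Compound in DMSO was then added for 24 h at 37 °C. Reporter signal was read by luminescence after 10 min with luciferase detection reagent.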
Numbers without * were called inactive; ? = inconclusive; · = not tested or not shown. A selection: hits, their analogues and other compounds. The true share with any hit is near 9.2%. The call rests on the fitted dose curve; in most records, active means well fitted curve in the direction sought with a large enough effect; inconclusive means small, poorly fitted or top-dose-only effect, or another doubt; inactive means no such curve, though single readings can be large; an effect the other way counts as inactive or inconclusive. Potency means the concentration at half of the fitted maximal effect.

SMILES	ELG1 repair inh	NPC1 prom act	SMN2 splice up	ELG1 genotox	FLuc counter	Rab9 prom act
Cc1ccc(CSCC(=O)N2CCN(c3ccccc3)CC2)cc1	-3%	-2%	-26%	0%	-2%	-2%
CCOC(=O)CCCn1ncn2c(cc3occc32)c1=O	?	18%	-2%	21µM*	?	26%
CCOc1cccc(C(=O)NC(=S)Nc2ccc3c(c2)OCCO3)c1	?	20%	30%	?	8.5µM*	?
CN(/N=C/c1ccncc1)c1cnc2ccccc2n1	?	?	11µM*	2%	4.8µM*	4µM*
Cc1ccnc(N2CCCC(C(=O)Nc3ccc(C)c(C)c3)C2)n1 (stereo unspecified)	-22%	3%	·	-18%	1%	-1%
COc1ccc(NC(=O)c2ccccc2)c([N+](=O)[O-])c1	?	?	?	?	?	2.8µM*
O=C(CSc1nnc2ccccn12)Nc1cccc(-c2nc3ccccc3s2)c1	?	3.5µM*	14µM*	?	-19%	?
O=C1NC(=S)N/C1=C/c1cccnc1	?	11%	·	-9%	-2%	0%
CCOC(=O)C1CCCN(S(=O)(=O)c2cc(C(=O)OC)n(C)c2)C1 (stereo unspecified)	-16%	-2%	·	-5%	0%	-9%
CC(=O)Nc1ccc2nc3ccccc3nc2c1	?	2.8µM*	·	21µM*	19µM*	4µM*
COc1ccc(C(=O)/C=C/Nc2cc(C)on2)cc1	?	2.2µM*	25%	6.5µM*	6µM*	2.5µM*
Cc1ccc(-n2nc(C(=O)O)c3ccccc3c2=O)cc1C	?	-1%	-14%	-18%	-17%	-2%
O=C(C1CCN(S(=O)(=O)c2ccc3c(c2)OCCO3)CC1)N1CCc2ccccc21	23µM*	-12%	-24%	-5%	2%	-9%
COCCn1c(SCC(=O)N2CCCCCC2)nc2c([nH]c3ccccc32)c1=O	-17%	6%	·	-2%	5%	3%
Cn1cccc1/C=N/n1cnnc1	-3%	0%	22µM*	-1%	0%	-4%
COc1cc(-c2nc(-c3cccc(C(F)(F)F)c3)no2)cc(OC)c1OC	23µM*	-4%	-56%	6%	7%	-6%
COc1ccc2nc(NC(=O)CS(=O)(=O)Cc3ccccc3)sc2c1	24%	-1%	15%	5%	?	11%
O=C(Nc1cccc(S(=O)(=O)Nc2ccc(Cl)cc2)c1)c1ccc(Cl)nc1	?	-21%	·	0%	3%	-23%
Cc1nc2ccc(NC(=O)Cc3cccc(F)c3)cc2s1	?	21%	27%	12%	19µM*	30%
COc1ccc2c(c1)CC/C(=C\c1ccc(OC)c(Cn3nc(C)cc3C)c1)C2=O	?	-4%	-15%	-21%	?	-4%
CCOc1ccc2nc(N3CCCC(C(=O)N4CCN(CC)CC4)C3)sc2c1 (stereo unspecified)	?	?	?	13%	21µM*	?
Cc1ccc(-n2ncc3c(N4CCCCC4)ncnc32)cc1Cl	·	·	·	·	0.13µM*	·
Nc1nc2ccc(S(=O)(=O)c3ccc4nc(N)sc4c3)cc2s1	22%	-2%	-12%	-3%	11%	4%
CSCCC(NS(=O)(=O)c1ccc(C)cc1)C(=O)N1CCN(S(=O)(=O)c2ccc(F)cc2)CC1 (stereo unspecified)	-1%	1%	·	-3%	3%	0%
N#CC1=C2Sc3ccccc3N2CCCC1=O	?	?	6%	?	-19%	?
SMILES	ELG1 repair inh	NPC1 prom act	SMN2 splice up	ELG1 genotox	FLuc counter	Rab9 prom act
Cc1ccc(N=Nc2c(C)[nH]n(-c3ccccc3)c2=O)c(C)c1	7%	-6%	·	14%	-2%	-4%
COc1cccc(C(=O)Nc2ccc(C(=O)OCc3cc(=O)n4nc(C5CC5)sc4n3)cc2)c1	·	·	·	·	0%	·
COc1c2ccccc2nc2occc12	·	·	1%	·	·	·
COC(=O)[C@H](COC(C)(C)C)NC(=O)O[C@H]1C(=O)c2cc(OC)ccc2O[C@@H]1c1ccc(OC)c(Br)c1	·	·	6%	·	·	·
C=CCN1C(=O)/C(=C/c2ccc(O)c(OC)c2)S/C1=N/c1nccs1	23µM*	-2%	-14%	4%	-28%	-4%
CCc1cccc(C)c1NS(=O)(=O)c1cc2[nH]c(=O)c(=O)[nH]c2cc1C	·	·	·	·	2%	·
Cc1ccc(C(=O)/C=C/Nc2ccccc2C(N)=O)o1	·	·	11µM*	·	5.4µM*	·
Cc1cc(C)c(C#N)c(SCC(=O)Nc2ccccc2C(N)=O)n1	?	2µM*	13µM*	?	12µM*	1.3µM*
Cc1cc(C)n2ncc(/C(N)=N/OC(=O)c3ccccc3F)c2n1	?	?	·	?	12µM*	?
COc1ccc(CCNS(=O)(=O)c2ccc([N+](=O)[O-])cc2)cc1OC	0%	1%	·	-2%	-1%	-3%
Cc1ccc(C(=O)Nc2nc(C(C)(C)C)cs2)s1	?	?	-5%	4.6µM*	5.4µM*	3.2µM*
CNc1ccc(S(=O)(=O)NCC(=O)NCCCc2ccccc2)cc1[N+](=O)[O-]	-2%	-5%	·	-3%	-1%	1%
Cc1cc(C(=O)N/N=C/c2c(C)nn(-c3ccccc3)c2C)n[nH]1	?	20%	·	8%	17µM*	22%
Cc1ccc(NC(=O)CSc2nccn2Cc2ccco2)cc1	?	?	·	?	19µM*	4.5µM*
O=C(Cc1ccccc1)NNC1=NS(=O)(=O)c2ccccc21	6%	1%	·	2%	?	-10%
Cc1ccc(NC(=O)CCN2CCN(CCO)CC2)cc1C	·	·	6%	·	-1%	·
O=C(N/N=C/c1c[nH]c2ccccc12)c1ccncc1	19%	6%	6%	9%	?	9%
COc1cccc(NC(=O)CNC(=O)c2ccccc2)c1	?	18%	22%	?	-21%	25%
CN(C)/C=C1/Sc2ccccc2C1=O	?	11%	8%	-2%	?	-4%
